Results from PubChem BioAssay (Tox21).
Records with an inconclusive call do not appear. Values without a mark were called inactive. Active and inactive are the calls of the source. Calls follow the shape of the dose curve; as a rule, active = well fitted cell-killing curve with a large enough effect in the repeat runs; inconclusive = weak or mixed curves, or effect the other way; inactive = flat fitted curve, though single readings scatter.

Assay: qHTS RealTime-Glo MT Cell Viability Assay in HEK293 cells - 8 hour (AID 1224887); also: nearly all actives have a fitted effect of over 50% in size; as to activity change, negative = cytotoxicity: top concentration of the series differs between compounds
Conditions: RealTime-Glo luminescence; series mostly up to 76.8 µM; activity change, negative = cytotoxicity: at the top concentration
Text: U.S. Tox21 Program National Center for Advancing Translational Sciences [NCATS] NIH Chemical Genomics Center [NCGC] U.S. Environmental Protection Agency [EPA] National Institutes of Environmental Health Sciences [NIEHS] National Toxicology Program [NTP] U.S. Food and Drug Administration [FDA] Tox21 Assay Overview: Measure of cell viability is critical in the cell-base assay. Analysis of cell viability is necessary for the characterization of cell responses to cytotoxic drugs and environmental stress. A RealTime-Glo MT Cell Viability Assay to monitor cell viability in real time of continues cell culture during 40 hours of compound treatment was used to screen Tox21 10K library compounds in Hek293 cells. The RealTime-Glo MT Cell Viability Assay is a nonlytic, homogeneous, bioluminescent method to measure cell viability in real time using a simple, plate-based method. The assay involves adding NanoLuc luciferase and a cell-permeant prosubstrate to cells in culture. Viable cells reduce the proprietary prosubstrate to generate a substrate for NanoLuc luciferase. This substrate diffuses from cells into the surrounding culture medium, where it is rapidly used by the NanoLuc Enzyme to produce a luminescent signal. The signal correlates with the number of viable cells, making the assay well suited for cytotoxicity studies.
Tox21 Assay Protocol Summary: The mixture of Hek293 cell suspension and reagents were dispensed at 600cells/6 ul/well in 1536-well tissue culture treated black solid bottom plates using a Multidrop dispenser. After the assay plates were incubated at a 37 C/5% CO2 incubator for 5 hours, 23 nL of compounds dissolved in DMSO, positive and negative controls was transferred to the assay plate by a pintool work station. The plates were incubated at 37 C for 40 hours. The luminescence intensity were measured at 0h, 8h, 16h, 24h, 32h and 40h time points using ViewLux plate reader during compound treatment.
% is scaled to controls: 0 for no effect and ±100 for the full control effect; potency is read from the fitted curve at half-maximal effect.

Compound	Potency	activity change, negative = cytotoxicity
O=C(Cl)c1cc(C(=O)Cl)cc(C(=O)Cl)c1	49 µM (active)	–
N=c1ccn2c(n1)O[C@H]1[C@H](O)[C@@H](CO)O[C@H]12	–	17.8%
Nc1ccc([N+](=O)[O-])c(C(F)(F)F)c1	–	-0.288% [at 35.3 µM]
COc1ccc(C(=O)Nc2nc3ccccc3c(NCc3ccccc3)c2C#N)cc1	–	-21.3%
CCO[Si](CCCCl)(OCC)OCC	–	5.81%
C[N+](C)(C)CCOC(=O)CCC(=O)OCC[N+](C)(C)C	–	3.09% [at 35.3 µM]
CCCCC(CC)COC(=O)CCCCCCCCC(=O)OCC(CC)CCCC (stereo not given)	–	2.99%
CCN(CC)CCNC(=O)c1cc(Br)c(N)cc1OC	–	10.1% [at 35.3 µM]
CCCCC	–	4.41%
CN(Cc1ccc(C(C)(C)C)cc1)Cc1cccc2ccccc12	–	-19.5% [at 35.3 µM]
COC(C)OC	–	2.6%
CCC(C)O (stereo not given)	–	8.76%
c1ccc(CNCCNCc2ccccc2)cc1	–	1.42% [at 35.3 µM]
CN(C)CCN(Cc1ccccc1)c1ccccn1	–	-12.5% [at 35.3 µM]
CCCCCC[C@@H](O)C/C=C\CCCCCCCC(=O)OC	–	4.08%
CCCCCCCCCOS(=O)(=O)O	–	9.24%
CCOC(=O)C1=C[C@]2(CC)CCCN3CCc4c(n1c1ccccc41)[C@@H]32	–	-15.6% [at 35.3 µM]
C[C@@H]1C[C@H]2[C@@H]3CCC4=CC(=O)C=C[C@]4(C)[C@@]3(F)[C@@H](O)C[C@]2(C)[C@@]1(O)C(=O)COC(=O)c1ccncc1	–	-2.98% [at 35.3 µM]
CCCCCCCC/C=C\CCCCCCCC(=O)OCC	–	4.96%
CCC(=O)O[C@]1(C(=O)CCl)[C@@H](C)C[C@H]2[C@@H]3CCC4=CC(=O)C=C[C@]4(C)[C@@]3(F)[C@@H](O)C[C@@]21C	–	-22.8% [at 35.3 µM]

Compound	Potency	activity change, negative = cytotoxicity
Cc1ccc(N=Nc2c(O)c(C(=O)O)cc3ccccc23)c(S(=O)(=O)O)c1	–	-4.11% [at 35.3 µM]
NS(=O)(=O)c1ccc(N2CCCCS2(=O)=O)cc1	–	0.208% [at 35.3 µM]
CCC(CC)Nc1ccc(C)c(C)c1	–	0.327%
CNCCCN1c2ccccc2CCc2ccccc21	–	-21.7% [at 35.3 µM]
Nc1ccccc1S(=O)(=O)c1ccccc1	–	-15.1%
C/C=C(/C(=C/C)c1ccc(OC(C)=O)cc1)c1ccc(OC(C)=O)cc1	–	0.532% [at 35.3 µM]
C/C=C/C(=O)CC	–	0.36% [at 15.8 µM]
NC(=O)C(c1ccccc1)(c1ccccc1)[C@@H]1CCN(CCc2ccc3c(c2)CCO3)C1	–	-23% [at 35.3 µM]
CCCCNc1ccc(C(=O)OCCOCCOCCOCCOCCOCCOCCOCCOCCOC)cc1	–	-25.3% [at 35.3 µM]
CCN(CC)CCOC(=O)C(Cc1cccc2ccccc12)CC1CCCO1 (stereo not given)	–	-13% [at 35.3 µM]
C=C(C)C(=O)OCCO	–	3.99%
CCOC(=O)C(F)(F)F	–	20.2%
CCCCCCCCCCO[C@@H]1O[C@H](CO)[C@@H](O)[C@H](O)[C@H]1O	–	-14.2%
CCOC(=O)C(O)c1ccccc1 (stereo not given)	–	7.33% [at 35.3 µM]
COCC(C)OC(C)=O (stereo not given)	–	-1.13%
CN1CCC(N(Cc2cccs2)c2ccccc2)CC1	–	-7.46% [at 35.3 µM]
CCCCOC(=O)CCCCCCCC(=O)OCCCC	–	10.7%
O=C1OC(=O)C2C3C=CC(C3)C12 (stereo not given)	–	6.63%
CN(C)c1ccc(C(c2ccccc2)c2ccc(N(C)C)cc2)cc1	–	-22%
CCCCCCCCCCCc1ccccc1	–	4.32%
